Measurements: PubChem BioAssay AID720519 (National Center for Advancing Translational Sciences (NCATS), 2013)
Results filed as inconclusive are left out. A call without a number means that no potency is given here. The source made the active and inactive calls. The call rests on the fitted dose curve; in most records, active means well fitted activation curve with a large enough effect; inconclusive means small, poorly fitted or top-dose-only effect; inactive means flat fitted curve, though single readings scatter.

Experiment: qHTS for Inhibitors of Cell Surface uPA Generation: Confirmatory Assay for Cherry-picked Compounds
Conditions: cell surface uPA activity generation, qHTS confirmation; series mostly up to 115 µM
Outline: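 RAW 264.7 cells at 4000/well, incubated overnight, then treated with compounds. After 24 h at 37 C, viability was read by ATPlite luminescence. An increase in signal indicates blocked uPA-dependent LF entry.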
Potency means the concentration at half of the fitted maximal effect.

Row | SMILES | Potency
1 | O=C(Nc1ccc2c(c1)CCC2)Nc1ccc2c(c1)OCO2 | inactive
2 | COc1cc(C2NC(=O)NC(C)=C2C(=O)OCC2CCCCC2)ccc1O (stereo not drawn) | inactive
3 | Cc1nc2nc(C)c(NS(=O)(=O)c3ccc(Cl)cc3)c(=O)n2[nH]1 | inactive
4 | COc1cccc(NC(=O)c2nnn(CC(=O)Nc3cc(C)cc(C)c3)c2N)c1 | inactive
5 | COC(=O)C1C(=O)c2c([nH]c(C(=O)OC3CCCCC3)c2C)CC1C (stereo not drawn) | inactive
6 | CCCCN(CC)CCNC(=O)c1cc2cc3ccc(Cl)cc3nc2o1 | inactive
7 | Cc1cccc(CNc2ccc(C(CC(N)=O)NC(=O)c3cccc(Br)c3)cc2[N+](=O)[O-])c1 (stereo not drawn) | inactive
8 | Cn1c(C2CCCCC2)nc2cc(N)ccc21 | inactive
9 | COC(=O)c1c(NC(=O)c2c(OC)cccc2OC)sc2c1C(C(=O)OC)CC2 (stereo not drawn) | 29.3 µM (active)
10 | C/C=C(/C(=C/C)c1ccc(O)cc1)c1ccc(O)cc1 | inactive
11 | CC1CN(C(=O)CCC(=O)NCc2ccccc2)c2ccccc2S1 (stereo not drawn) | inactive
12 | N#CCC(=O)N/N=C/c1ccc(OCC(=O)Nc2ccc(F)cc2)cc1 | inactive
13 | COc1ccc(C)cc1NC(=O)CSCc1cc(=O)n2c(C)csc2n1 | inactive
14 | COC(=O)COc1cc2ccccc2cc1C(=O)Nc1ccccc1 | inactive
15 | COc1ccc(CNC(=O)C2(CC3CC(c4ccccc4)=NO3)CCNCC2)cc1 (stereo not drawn) | inactive
16 | O=C(/C=C/c1ccc(O)c(O)c1)O[C@@H]1C[C@](O)(C(=O)O)C[C@@H](O)[C@H]1O | inactive
17 | CCN(CC)S(=O)(=O)c1ccc(C(=O)Nc2nnc(COC)o2)cc1 | inactive
18 | CCOc1ccc(Cl)cc1/C=N/NC(=O)c1ccccc1 | inactive
19 | Cc1nc(NC2CCCCC2)c2nnn(Cc3ccccc3Cl)c2n1 | inactive
20 | CCCCN(CC(=O)NCc1ccc(F)cc1)C(=O)c1ccco1 | inactive
21 | CC(C)(C)NC(=O)C(c1cccs1)N(C(=O)c1csnn1)c1ccccc1F (stereo not drawn) | inactive
22 | CCOC(=O)c1c(NC(=O)CC2SC(N)=NC2=O)sc2c1CCC(C)C2 (stereo not drawn) | inactive
23 | CNS(=O)(=O)c1cc(-c2nnc(Nc3ccc(CC(N)=O)cc3)c3ccccc23)ccc1C | inactive
